D2 PAM-1: HTS Assay for Positive Allosteric Modulators of the Human D2 Dopamine Receptor: Primary Screen for Potentiators; potentiation, % at 10 µM; hit rate 0.34% among 340,000; D(2) dopamine receptor (Homo sapiens), P14416; AID 485347, 2010; HEK293 T-REx D2, calcium flux, EC20 dopamine potentiation;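 active means potentiation over 3 SD above the plate norm, cut at about 30% in these data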
Target sequence (P14416 whole entry, looked up): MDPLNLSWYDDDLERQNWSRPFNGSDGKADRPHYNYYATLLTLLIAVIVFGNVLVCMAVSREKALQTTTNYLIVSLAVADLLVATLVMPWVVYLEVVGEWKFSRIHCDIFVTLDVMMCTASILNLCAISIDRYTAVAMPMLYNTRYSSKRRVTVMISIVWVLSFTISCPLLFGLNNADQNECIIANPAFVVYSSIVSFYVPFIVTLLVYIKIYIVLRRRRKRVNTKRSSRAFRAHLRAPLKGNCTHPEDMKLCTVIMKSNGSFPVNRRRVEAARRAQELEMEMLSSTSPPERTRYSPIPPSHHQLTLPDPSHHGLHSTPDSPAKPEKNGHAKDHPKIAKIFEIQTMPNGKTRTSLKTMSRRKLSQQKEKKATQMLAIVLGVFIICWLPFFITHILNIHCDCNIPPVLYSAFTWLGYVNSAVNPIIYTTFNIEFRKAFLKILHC
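Tetracycline-induced Hek293 Trex D2 cells, force-coupled to calcium, loaded with no-wash calcium dye. Compound added with 180 s kinetic read for agonism, then EC20 dopamine and a further 180 s read for potentiation.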
D2 ag-1: HTS Assay for Allosteric Agonists of the Human D2 Dopamine Receptor: Primary Screen for Agonists | D(2) dopamine receptor (Homo sapiens), P14416 | HEK293 T-REx D2 cells, calcium flux agonist mode | activation, % at 2 µM | hit rate 0.53% among 340,000;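 active means activation over 3 SD above normal in the single-dose calcium agonist read, cut at about 30% in these data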
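Agonism is scored from calcium flux in a force-coupled, inducible HEK293 cell line expressing D2, read kinetically for 180 s after compound addition against dopamine controls.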
D2 antag: HTS Assay for Allosteric Antagonists of the Human D2 Dopamine Receptor: Primary Screen for Antagonists; hit rate 2% among 340,000; inhibition, % at 10 µM; HEK293 TREx D2 cells, calcium flux, dopamine EC80; D(2) dopamine receptor (Homo sapiens), P14416; AID 485344, 2010; in the data active means inhibition above about 30%; inactive means below that, where a call was filed
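Compounds are added to dye-loaded, induced HEK293 T-REx cells coupled to calcium release via D2; after a 3 min kinetic read an EC80 dopamine stimulus is given and fluorescence is recorded for 3 more min.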
D2 ag-2: Beta-Arrestin HTS for Positive Allosteric Modulators of the Human D2 Dopamine Receptor: Agonists; D(2) dopamine receptor (Homo sapiens), P14416; DiscoveRx PathHunter D2 beta-arrestin, luminescence, 90 min; 100% = 57 uM dopamine signal; activation, % (concentration not given with the values); hit rate 0.084% among 360,000; AID 624465, 2012; in the data active means activation above about 40%; inconclusive means between about 15% and that limit
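DiscoveRx PathHunter D2 beta-arrestin cells (2,100/well) attached overnight, then compound-stimulated 90 min at 37 C in HBSS/10 mM HEPES/0.1% Tween-20 buffer; beta-galactosidase complementation read by luminescence after 1 h at ambient temperature. Dopamine 57 uM final (EC100) as control.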
D2 PAM-2: Beta-Arrestin HTS for Positive Allosteric Modulators of the Human D2 Dopamine Receptor: Potentiators; AID 624464, 2012; DiscoveRx D2 beta-arrestin cells, luminescence, 90 min; 100% = 57 uM dopamine signal; hit rate 0.23% among 360,000; potentiation, % (no concentration beside the values); in the data active means potentiation above about 50%; inconclusive means mostly about 30% to 49%
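PathHunter beta-arrestin assay in DiscoveRx D2 cells. Compounds were added with an EC20 of dopamine (50 nM final) for 90 min at 37 deg C. Luminescence was read 1 h after detection reagent, with 57 uM dopamine as the EC100 control.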
D3 arrestin ag: qHTS of D3 Dopamine Receptor Agonist: D3 Dopamine Receptor B-arrestin Agonist Confirmatory Assay | DiscoveRx D3 beta-arrestin cells, luminescence, 90 min | hit rate 4% among 2,300 | Potency, µM (highest dose often 76.9 µM), most hits filed as activators | shares compounds with D2 ag-1 | AID 720506, 2013; further: nearly all actives have a fitted effect of over 70% in size
D2 ag-3: qHTS of D3 Dopamine Receptor Agonist: D2 Dopamine Receptor B-arrestin Agonist Counterscreen. shares compounds with D2 ag-1. hit rate 5.9% among 2,300. Potency, µM (doses to about 76.9 µM), hits mostly activators. DiscoveRx PathHunter D2 beta-arrestin, luminescence, 90 min; response scale: percent relative to full dopamine signal; further: nearly all actives have a fitted effect of over 70% in size
Of the large screens only hits and unclear results are named; the others gave an inactive call (follow-up assays come after a bar, where shown); ! = not confirmed by another sample. An excerpt weighted towards active compounds, which were near 2.4% of everything screened. Unless noted, the call rests on the fitted dose curve; in most records, active means well fitted activation curve with a large enough effect; inconclusive means small, poorly fitted or top-dose-only effect; inactive means flat fitted curve, though single readings scatter.

CCC1CCCCN1C(=O)CSc1nc2c([nH]c3ccccc32)c(=O)n1-c1ccc(OC)cc1 (stereo unspecified)	none (no result: D2 antag, D2 ag-2, D2 PAM-2)
COC(=O)c1c(NC(C)=O)sc2c1CCN(Cc1ccccc1)C2	D2 ag-1 38.2 | D3 arrestin ag inactive | D2 ag-3 inactive
CNC(=O)c1ccc(NC(=O)CC2SC(N3CCCC3)=NC2=O)cc1 (stereo unspecified)	D2 antag 38.5 | D3 arrestin ag inactive | D2 ag-3 inactive
Cc1cc(C(C)(C)C)ccc1OCCN1CCCC1	none (no result: D2 PAM-1, D2 ag-1, D2 antag) | D3 arrestin ag inactive | D2 ag-3 inactive
O=C(O)c1ccc2c(=O)n3c(nc2c1)/C(=C/c1ccc(C(F)(F)F)cc1)CC3	none
O=[N+]([O-])c1ccc(CNCc2cc(Cl)ccc2O)cc1	none
OC(CN1CCN(c2ccccn2)CC1)Cn1c2ccccc2c2ccccc21 (stereo unspecified)	none
Cc1ccnc(NC(=O)CC(NC(=O)c2ccccc2Cl)c2ccccc2)c1 (stereo unspecified)	none
O=[N+]([O-])c1cccc(CN2CCN(c3ncccn3)CC2)c1	D2 ag-1 75, D2 ag-2 inconclusive | D3 arrestin ag inactive | D2 ag-3 inconclusive
Cc1noc(C)c1C(=O)OC(C)C(=O)Nc1ccc(C(N)=O)cc1 (stereo unspecified)	none
CN(CC(=O)NNC(=O)CNC(=O)c1cccs1)S(=O)(=O)c1ccc(Cl)cc1	D2 ag-1 42 | D3 arrestin ag inactive | D2 ag-3 inactive
CC(=O)N1CCN(S(=O)(=O)c2cccc(C(=O)OCC(=O)N(CCC#N)c3ccc(F)cc3)c2)CC1	none | D3 arrestin ag inactive | D2 ag-3 inactive
Cc1ccc(C(=O)CN(C(=O)c2ccc(Cl)cc2)N2C(=O)c3ccccc3C2=O)cc1	none
Cc1ccc(S(=O)(=O)n2nc(-c3ccco3)nc2NCc2ccccc2Cl)cc1	none (no result: D2 antag, D2 ag-2, D2 PAM-2)
COc1cc(OC)cc(C(=O)N2CCC(N3CCN(c4ccccc4)CC3)CC2)c1	D2 ag-1 43, D2 antag 37 | D3 arrestin ag inactive | D2 ag-3 inactive
COc1cccc(N2CC(=O)N(NC(=O)CSc3nc(C)cc(C)c3C#N)CC2=O)c1	D2 ag-1 43 | D3 arrestin ag inactive | D2 ag-3 inactive
Cc1cc(=O)oc2cc(OCC(O)CN3CCc4ccccc4C3)ccc12 (stereo unspecified)	none (no result: D2 PAM-1, D2 ag-1, D2 antag) | D3 arrestin ag inactive | D2 ag-3 inactive
Cc1ccc(S(=O)(=O)NC(=O)C2(C)CCN2C(=O)CC2CCCC2)nc1 (stereo unspecified)	none (no result: D2 PAM-1, D2 ag-1, D2 antag)
CN(C)S(=O)(=O)c1ccc(Cl)c(NC(=O)CN2CCN(c3ccccn3)CC2)c1	D2 ag-1 69.1, D2 ag-2 inconclusive | D3 arrestin ag inconclusive | D2 ag-3 31.6µM
Cc1ccccc1CNC(=O)CN1CCSc2ccccc21	none (no result: D2 antag, D2 ag-2, D2 PAM-2)
O=C(NCCN1CCN(c2ccccc2F)CC1)c1ccc2nc3ccccc3c(=O)n2c1	D2 ag-1 67, D2 antag 57 | D3 arrestin ag inactive | D2 ag-3 inconclusive
COc1ccc(N(C)S(=O)(=O)c2cccc(C(=O)NCC(c3ccco3)N3CCCC3)c2)cc1 (stereo unspecified)	none
CCOc1ccccc1N1CCN(Cc2cccc(OC)c2OC)CC1	D2 antag 87 | D3 arrestin ag inactive | D2 ag-3 inactive
COc1ccc(N2CCN(C(CNS(=O)(=O)c3cccs3)c3cccnc3)CC2)cc1 (stereo unspecified)	none
CCCN1CCc2c(sc(NC(=S)NC(=O)c3ccccc3)c2C#N)C1	D2 ag-1 76.9, D2 antag 77.6 | D3 arrestin ag inactive | D2 ag-3 inactive
O=[N+]([O-])c1ccc(O)c(-c2cc(C(F)(F)F)nc(-c3ccccc3)n2)c1	none | D3 arrestin ag inconclusive | D2 ag-3 inactive
O=c1n(CCCN2CCN(c3cccc(Cl)c3)CC2)nc2ccccn12	D2 ag-1 40.7, D2 antag 52.4 | D3 arrestin ag inactive | D2 ag-3 inactive
COc1cc(CN2CCC(C(=O)N3CCN(c4ccccc4F)CC3)CC2)ccc1O	D2 ag-1 39, D2 antag 39 | D3 arrestin ag inconclusive | D2 ag-3 inactive
OCCC1CN(C2CCN(c3ccccc3F)CC2)CCN1Cc1ccccc1 (stereo unspecified)	none | D3 arrestin ag inactive | D2 ag-3 inactive
CCCCN(CC)CCNC(=O)c1cc2c(-c3ccc(Cl)cc3)nn(C)c2s1	D2 ag-1 44!, D2 antag 72, D2 ag-2 75, D2 PAM-2 57 | D3 arrestin ag inconclusive | D2 ag-3 25µM
CCOC(=O)N1CCC(N(CCCOC)C(=O)Nc2ccc(CC)cc2)CC1	none | D3 arrestin ag inactive | D2 ag-3 inactive
O=C(NCc1ccncc1)c1cccc(S(=O)(=O)Nc2ccc(F)cc2)c1	none | D3 arrestin ag inactive | D2 ag-3 inactive
COc1ccccc1N1CCN(C2CCN(C(=O)c3ccc(F)cc3)CC2)CC1	none | D3 arrestin ag inactive | D2 ag-3 inactive
COc1cccc(CN2CCN(Cc3cc(OC)c(OC)c(OC)c3)CC2)c1OC	none | D3 arrestin ag inactive | D2 ag-3 inactive
Fc1ccc(Nc2c3c(nc4nncn24)CCC3)cc1	none (no result: D2 antag, D2 ag-2, D2 PAM-2)
Cc1ccc(-c2c3c(=O)n(C)c(=O)n(C)c3c3cnc4ccccc4n23)cc1	none (no result: D2 antag, D2 ag-2, D2 PAM-2)
O=c1[nH]cc(NCc2ccccc2)c(=O)[nH]1	none (no result: D2 PAM-1, D2 ag-1, D2 antag)
Cc1ccc(Cl)cc1N1CCN(C(=O)CCC(=O)Nc2ccc3nc(N4CCC(C)CC4)cc(C)c3c2)CC1	none (no result: D2 antag, D2 ag-2, D2 PAM-2)
O=C(NCCCN1CCN(c2ccccc2F)CC1)C1CCC(=O)N1C1CCCC1 (stereo unspecified)	D2 ag-1 72, D2 antag 66 | D3 arrestin ag inactive | D2 ag-3 inconclusive
CSCCC(NC(=O)COc1ccccc1)C(=O)N1CC(C)OC(C)C1 (stereo unspecified)	none | D3 arrestin ag inactive | D2 ag-3 inactive
Cc1cccc(OCCCC(=O)NNC(=O)CCN2CCN(c3ccccc3)CC2)c1	D2 ag-1 59.2 | D3 arrestin ag inconclusive | D2 ag-3 inactive
CCOc1ccc(S(=O)(=O)N(C)CC(=O)NCc2ccco2)cc1	none (no result: D2 PAM-1)
COc1ccc(-c2oc(=O)c3cc(OC)c(OC)cc3c2C#C[C@]2(O)CC[C@H]3[C@@H]4CCc5cc(OC)ccc5[C@H]4CC[C@@]32C)cc1	none (no result: D2 PAM-1, D2 ag-1, D2 antag)
